GPR32 ag – agonists of human resolvin D1 receptor DRV1 (GPR32); 48,000 compounds, 2.5% hits; activation, % at 76.9 µM; CHO-K1 GPR32 beta-arrestin PathHunter luminescence, 90 min; zero percent set by DMSO-only wells; O75388;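 active = activation of at least 60% and not above a set upper limit, about 1 call in 100 departs from these limits; inconclusive = activation of 40% to 60%, or above that upper limit; inactive = activation under 40%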; also: 0% is about no effect
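Using DMSO wells as EC0, agonist-induced signal was taken as chemiluminescence from beta-Gal reconstituted upon beta-arrestin recruitment to GPR32 in CHO-K1 cells after 90 min compound treatment.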
TSG101-PTAP inh – TSG101-PTAP interaction inhibition, HIV-1 budding | Q99816 | Fluorescence polarization, FITC-PTAP peptide/Tsg101, 20 min | Potency, µM (doses to about 115 µM), actives largely listed as inhibitors | 44,000 tested, under 10 active | AID 1347069; also: potency is read from the fitted curve at half-maximal effect; 0% is about no effect
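Fluorescence polarization: Tsg101 binding domain (10 uM final) in 10 mM HEPES pH 7.5, 0.15 M NaCl, 0.01% Tween 20, 3 mM EDTA, 0.1 mM TCEP; compounds pinned; FITC-PTAP peptide 50 nM final; 20 min, r.t.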
HTT-AS act – activators of huntingtin-antisense promoter activity. HEK293 HTT-AS promoter firefly luciferase reporter, 24 h; response scale: percent change from vehicle, -100% = no light. Potency, µM (doses to about 57.5 µM), without a hit: at the highest dose activity change, positive = activation, most hits filed as activators. 48,000 compounds, 0.24% hits; also: potency is read from the fitted curve at half-maximal effect; nearly all actives have a fitted effect of over 55% in size
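Firefly luciferase signal from promoter-reporter HEK293 cells was scaled between vehicle (0%) and zero RLU (-100%). Compounds were tested at final concentrations of up to 57.5 uM over 24 h at 37 degrees C. PTC124 at 50 uM final served as control inhibitor.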
GALK inhibitor – GALK (human) enzyme inhibition; Potency, µM (highest dose often 57.5 µM), for the others: at the top dose activity, negative = inhibition, actives largely listed as inhibitors; P51570; 44,000 tested, under 10 active; recombinant GALK, Kinase-Glo ATP luminescence, 1 h;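 also: plate controls were full GALK reaction for no effect and reaction lacking GALK for full effect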
Target sequence (P51570 whole entry, looked up): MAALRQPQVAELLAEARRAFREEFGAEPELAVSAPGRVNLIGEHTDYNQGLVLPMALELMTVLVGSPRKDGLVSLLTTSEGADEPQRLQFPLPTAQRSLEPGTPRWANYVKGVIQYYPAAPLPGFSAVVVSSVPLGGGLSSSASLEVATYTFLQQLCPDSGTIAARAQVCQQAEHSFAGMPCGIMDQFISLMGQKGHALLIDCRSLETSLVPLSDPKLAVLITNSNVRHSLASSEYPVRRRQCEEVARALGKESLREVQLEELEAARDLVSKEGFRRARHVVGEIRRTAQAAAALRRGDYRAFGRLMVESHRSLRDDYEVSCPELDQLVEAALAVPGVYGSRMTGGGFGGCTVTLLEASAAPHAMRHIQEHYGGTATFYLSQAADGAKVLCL
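Luminescent ATP-depletion readout (Kinase-Glo Plus) after 1 h room-temperature incubation of human GALK (5 nM) with galactose 100 µM and ATP 35 µM, pH 8.0 HEPES/Mg2+ buffer; compounds tested in qHTS format.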
B2AR arrestin ag – ADRB2 beta-arrestin recruitment; P07550; HTLA Tango cells, beta-arrestin recruitment, luciferase luminescence, 18 h; AID 1347077; Potency, µM (top dose mostly 46.1 µM), most hits filed as activators; 44,000 tested, under 10 active;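 also: potency is read from the fitted curve at half-maximal effect; 0% = DMSO and full agonism = EC100 isoproterenol or metaproterenol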
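Tango cell line, 1% FBS DMEM; cpd titration up to 46 microM; 18 hr, 37 degrees C, 5% CO2. Luciferin/ATP substrate mix added, 15 min RT, luminescence. %Activity, CRC fitting, curve-class categorization.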
HTT promoter inh – inhibits huntingtin promoter activity | 48,000 compounds, 0.93% hits | AID 1508623 | Potency, µM (series often up to 57.5 µM), for the others: at the highest dose activity change, negative = inhibition, actives largely listed as inhibitors | HEK293 HTT promoter firefly luciferase reporter, 24 h; also: potency is read from the fitted curve at half-maximal effect; nearly all actives have a fitted effect of over 50% in size
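Quantitative HTS used concentration series of up to 57.5 uM final on HEK293 luciferase reporter cells, 24 h at 37 degrees C. Readout was Dual-Glo firefly luminescence.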
Active calls of the source: *; i = inactive; ? = inconclusive; / = no result given; ! = a repeat was not active; [ ] = another dose, or the depositor's remark. Rows were chosen to be rich in hits. Some 3.6% of all compounds tested hit in one or more screens of this group. Unless noted, calls follow the shape of the dose curve; as a rule, active = well fitted curve in the direction sought with a large enough effect; inconclusive = small, poorly fitted or top-dose-only effect, or another doubt; inactive = no such curve, though single readings can be large; an effect the other way counts as inactive or inconclusive.

SMILES	GPR32 ag	TSG101-PTAP inh	HTT-AS act	GALK inhibitor	B2AR arrestin ag	HTT promoter inh
CCS(=O)(=O)c1ccc(OC)c(C(=O)OC)c1	14.0	/	0.3%	/	/	3.0%
CCN(CC)C(=O)C1CN2CCc3cc(OC)c(OC)cc3C2CC1OC(C)=O (stereo not given)	-14.3	/	-3.9%	/	/	5.4%
Cc1cccc(OCC(=O)Nc2ccc(-c3nc4cc(C)ccc4o3)c(O)c2)c1	-5.9	i	0.501µM*	0.9%	i	110.4%
NC(CO)(CO)CCc1ccc(Sc2cccc(OCc3ccccc3)c2)cc1Cl	/	/	-29.3%	/	/	-28.1%
CC(=O)NCCC(=O)N[C@@H](CCC(N)=O)C(=O)N[C@@H](CO)C(=O)N[C@@H](CCC(N)=O)C(=O)N[C@@H](CCC(N)=O)C(=O)N[C@H](C(=O)N[C@@H](Cc1ccccc1)C(=O)N[C@]1(C)CCCCCCC=CCCC[C@@](C)(C(=O)N[C@@H](CCC(N)=O)C(=O)N[C@@H](CC(N)=O)C(N)=O)NC(=O)[C@H](CC(C)C)NC(=O)[C@H](CC(C)C)NC(=O)[C@@H](CCCNC(=N)N)NC(=O)[C@H](Cc2c[nH]c3ccccc23)NC(=O)[C@H](CC(C)C)NC(=O)[C@H](CC(N)=O)NC1=O)[C@H](C)O	/	/	-1.8%	/	/	-19.2%
CC(C)CN(C[C@H](O)[C@H](Cc1ccccc1)NC(=O)O[C@H]1CCOC1)S(=O)(=O)c1ccc(N)cc1	/	/	-5.0%	/	/	-9.2%
Cc1cc(O)c(-c2ccnc3cc(-c4ccccc4)nn23)cc1Cl	89.7*	i	-14.5%	-2.4%	i	-3.6%
Cc1nn(C)c2c1c(C(F)(F)F)cc(=O)n2CC(=O)N1CCCCC1C (stereo not given)	79.9*	i	-13.8%	1.6%	i	-2.2%
Cc1ccc(-c2cc3nccc(-c4cc([N+](=O)[O-])ccc4O)n3n2)cc1	-42.8	i	-70.8%	-1.0%	i	?
COc1ccc(NS(=O)(=O)c2ccc3[nH]c4c(c3c2)CCCCC4)cc1	73.6*	i	-6.0%	-0.7%	i	?
CCc1ccc(CNC(=O)c2ccc(-c3nc(CS(=O)(=O)c4ccccc4)c(C)o3)cc2)cc1	84.3*	i	/	-3.1%	i	/
Cc1cc2ccccc2n1CCNC(=O)c1cccc(Br)c1	25.1	i	-15.6%	2.7%	i	-19.9%
Cc1ccc(F)c(NC(=O)Nc2ccc3snnc3c2)c1	68.1*	i	6.4%	5.1%	i	9.7%
OC[C@H]1O[C@@H](Oc2ccc(O)cc2)[C@H](O)[C@@H](O)[C@H]1O	/	/	-10.0%	/	/	-5.7%
CCN(CC)C(=O)c1ccc2c(c1)N(Cc1ccc(C(F)(F)F)cc1)C(=O)c1ccccc1S2	87.2*	i	-21.0%	5.9%	i	-23.2%
Cc1ccc(NC(=O)CSc2nnc3[nH]c(=O)cc(-c4ccccc4)n23)cc1Cl	-9.5	i	14.1µM*	?	i	55.4%
Cc1oc(-c2ccc(C(=O)NCc3ccccc3)cc2)nc1CS(=O)(=O)c1ccccc1	?	i	0.0%	-5.0%	i	?
Cc1cccc(C(=O)Nc2cc3nn(-c4ccc(C(C)C)cc4)nc3cc2C)c1	101.8*	i	0.0%	0.0%	i	9.6%
O=C(Nc1ccc(F)cc1)Nc1ccc2snnc2c1	39.1	i	-22.7%	1.0%	i	?
O=C(CN(c1ccc(Cl)c(C(F)(F)F)c1)S(=O)(=O)c1ccccc1)Nc1cccnc1	35.5	i	-27.6%	0.0%	i	-14.5%
CCS(=O)(=O)c1cccc(C(=O)Nc2ccc(-c3nc4ccccc4s3)c(O)c2)c1	61.0*	i	-1.5%	1.1%	i	?
CCOc1ccc(-c2nc3cc(NC(=O)COc4cccc(C)c4)ccc3o2)cc1	?	i	-18.2%	-0.8%	i	-19.4%
CC1CCN(c2nc3ccc(C(=O)NCCc4ccc(S(N)(=O)=O)cc4)cc3s2)CC1	-8.2	i	?	-10.2%	i	0.398µM*
O=C(Nc1nc2c(F)cc(F)cc2s1)c1ccc(S(=O)(=O)N2CCc3ccccc32)cc1	-6.0	i	-56.1%	1.3%	i	22.4µM*
COCCn1c2c([n+](Cc3cnccn3)c1C)C(=O)c1ccccc1C2=O	/	/	-94.5%	/	/	?
SMILES	GPR32 ag	TSG101-PTAP inh	HTT-AS act	GALK inhibitor	B2AR arrestin ag	HTT promoter inh
C=Cc1ccc(Cn2c(C)c(CNCCc3ccc(OCC)cc3)c(C(=O)O)c2C)cc1	67.5*	i	-28.6%	-0.9%	i	0.0%
Cc1ccc(OCc2nc(-c3ccc(C(=O)NCCc4ccc(S(N)(=O)=O)cc4)cc3)oc2C)cc1	82.3*	i	-26.0%	6.8%	i	?
COc1cc(Nc2ncc3c(n2)-c2ccc(Cl)cc2C(c2c(F)cccc2OC)=NC3)ccc1C(=O)O	/	/	-43.8%	/	/	?
CCCOCc1cc(CN2CCN(c3ccccc3OC)CC2)c(O)c2ncccc12	11.6	i	-34.2%	-9.0%	i	?
Cc1ccc(-c2cc(NC(=O)c3ccccc3Cl)on2)cc1	12.6	i	4.47µM*	-7.8%	i	30.3%
CCOc1ccc(NS(=O)(=O)c2ccc3[nH]c4c(c3c2)CCCC4)cc1	48.6	i	-27.8%	4.8%	i	-3.8%
COCCCNc1nc(NCc2ccccc2OC)c2cnn(C)c2n1	75.1*	i	-25.8%	-1.7%	i	?
COc1ccc(Nc2cc(C)c3cc(NC(=O)COc4cccc(C)c4)ccc3n2)cc1	72.4*	i	-40.0%	3.9%	i	?
O=C(c1ccco1)N1CCNCC1	-52.8	/	-2.2%	/	/	-3.4%
O=C(c1ccc(F)cc1F)N1CCC(c2noc(-c3ccc(S(=O)(=O)N4CCCC4)cc3)n2)CC1	1.9	i	-2.4%	1.4%	i	-7.3%
CN(C/C=C/C#CC(C)(C)C)Cc1cccc2ccccc12	95.0*	/	-10.1%	/	/	2.8%
Cc1ccc(Cn2c(C)c3cnn(CC(=O)N4CCN(c5ccc(F)cc5)CC4)c(=O)c3c2C)cc1	-0.2	i	-85.5%	3.8%	i	14.1µM*
NNCCc1ccccc1	?	/	3.98µM*!	/	/	-7.1%
COc1ccc2cc3cc(C(=O)Nc4ccccc4C)oc3nc2c1	98.5*	i	-4.5%	1.1%	i	-17.6%
COCCCNc1nc(NCc2ccc(C)cc2)c2cnn(C)c2n1	69.1*	i	-18.8%	1.4%	i	?
COc1ccc(NC(=O)c2c(C)oc3ccc(O)c(CN4CCC(C)CC4)c23)cc1Cl	82.6*	i	/	-8.3%	i	/
COc1ccc(/C=C/C(=O)Nc2ccc(C)cc2)cc1	-9.4	i	?	-2.9%	i	-13.3%[11.5 µM]
Cc1cc(NC(=O)N(C)CCc2c(C)nn(C)c2C)ccc1Br	64.7*	i	-3.1%	-2.2%	i	-21.1%
COCCOCC(OC)OC	-9.1	/	-0.7%	/	/	2.8%

High-throughput results (PubChem BioAssay)
